# In PubChem BioAssay AID1212 (NMMLSC, 2008):
# Values without a mark were called inactive. The source made the active and inactive calls.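 How the source made its calls: active means blocks over 60% of fluorescent estradiol binding at 10 µM; inactive means the rest.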
# Target: G-protein coupled estrogen receptor 1 (Homo sapiens) (UniProt Q99527)
# Test: GPR30 competitive binders vs fluorescent estrogen, primary screen, cell-based, Cos7 GPR30-GFP, flow cytometry, 10 µM (AID 1212)
# Settings: fluorescent estrogen competition, at 10 µM; active compounds read high
Structure (SMILES),inhibition,outcome
CCOc1cc2c(c([N+](=O)[O-])c1)NC(c1ccc(Br)cc1)C1CC=CC21 (stereo not given),23%,–
CC(=O)c1ccc(N2Cc3ccccc3C2)cc1,–,inactive
Cc1nc2ccccc2n1-c1cc(C(C)(C)C)c(O)c(C(C)(C)C)c1,–,inactive
COc1cccc(C2NCCc3cc(OC)c(OC)cc32)c1 (stereo not given),–,inactive
CCOc1cc2c(cc1OCC)C(C(CC)CC)NCC2 (stereo not given),–,inactive
CC(C)COc1ccc2c(c1)c1c3n2CCNC3CCC1 (stereo not given),–,inactive
CC(=O)OC1CC2(C)C(=O)CCC2C2CCc3cc(O)ccc3C12 (stereo not given),–,inactive
CC(C)C1CC(CCNCc2ccc3c(c2)OCO3)(c2ccccc2)CCO1 (stereo not given),–,inactive
Cc1nn(-c2ccccc2)c2sc(C#N)c(N)c12,58%,–
Oc1ccc2c(c1)c1c3n2CCNC3CCC1 (stereo not given),–,inactive
CC(=O)c1ccc2c(c1)C1C=CCC1C(c1cccc([N+](=O)[O-])c1)N2 (stereo not given),64% (active),–
COc1ccc2[nH]c3c(c2c1)CCNC3=O,15%,–
COC(=O)c1ccc(OCc2c(C)noc2C)cc1,61% (active),–
CC1(C)Cc2[nH]c(=O)c(C(=O)O)cc2CO1,–,inactive
CC(C)CN(Cc1c(O)ccc2c3c(c(=O)oc12)CCC3)CC(C)C,3%,–
CC1(C)C=C(c2ccc(O)cc2)CC(C)(C)N1,–,inactive
CCCCc1cc(=O)oc2c(C)c(O)ccc12,–,inactive
COc1cc(C2C3C(C)N(C)C(=O)N(C)C3N(C)C(=O)N2C)ccc1O (stereo not given),–,inactive
COc1cc([N+](=O)[O-])cc2c1NC(c1ccc(Br)cc1)C1CC=CC21 (stereo not given),–,inactive
Cc1c(Cc2ccccc2)c(=O)n2c([nH]c3ccccc32)c1C#N,8%,–
